Screening data: PubChem, National Center for Advancing Translational Sciences (NCATS)
The list is not random: actives were taken first. Their share in the collection is about 5.7%.
KDM4E inh: inhibitors of human JMJD2E histone demethylase; JMJD2E catalytic domain, FDH-coupled NADH fluorescence (FDH is formaldehyde dehydrogenase); AID 2147; B2RXH2; Potency, µM (highest dose often 57.1 µM), most hits filed as inhibitors; 230,000 compounds, 1.6% hits; active means well fitted inhibition curve with a large enough effect, not every such curve was filed as active; inconclusive means small, poorly fitted or top-dose-only effect, or another doubt; inactive means no such curve, though single readings can be large or run the other way; further: nearly all actives have a fitted effect of over 50% in size
BAZ2B block: blocks human BAZ2B; AlphaScreen BAZ2B-H3K14Ac peptide displacement; Potency, µM (series often up to 114 µM), most hits filed as inhibitors; 360,000 compounds, 4.4% hits; further: nearly all actives have a fitted effect of over 60% in size
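BAZ2B (50 nM) with biotin-H3(5-23)K14Ac peptide (50 nM) in PBS pH 7.4, 0.01% Tween-20, preformed 30 min, then compound 30 min at room temperature; top concentration 110uM. AlphaScreen streptavidin donor/nickel chelate acceptor beads (10 ug/mL final), 20 min dark, signal read.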
L3MBTL1 block: inhibitors of human L3MBTL1. Q9Y468. AlphaScreen L3MBTL1–H3K9me1 peptide binding. Potency, µM (titrated, usually from 57.1 µM), usual class: inhibitors. 230,000 compounds, 0.66% hits; further: nearly all actives have a fitted effect of over 60% in size
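L3MBTL1 50 nM + b-AHA-H3(1-15)K9me1 75 nM, 30 min RT; compound added, 30 min RT; streptavidin donor/Ni-chelate acceptor beads 10 ug/mL each final, 30 min RT dark; AlphaScreen read.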
PI5P4K alpha inh: blocks human PI5P4K alpha kinase activity | P48426 | PI5P4Kalpha enzyme, ADP-Glo luminescence, 60 min; active compounds read low | max response, % | 330,000 compounds, 1.2% hits | AID 652105; active means max response of -50% or lower; inconclusive means between -30% and -50%; inactive means -30% or higher; further: value at the top dose of about 77 µM
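qHTS, 1536-well: enzyme/substrate mix, compound by pin tool, 5 microM ATP final; RT 60 min; ADP-Glo reagents 1 (45 min) then 2 (30 min); luminescence.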
HP1b chromo inh: HP1-beta chromodomain-methylated histone interaction inhibition; P83916; AlphaScreen HP1-beta / biotin-H3K9me3 peptide binding; Potency, µM (highest dose often 114 µM), hits mostly inhibitors; 390,000 compounds, 0.56% hits; AID 540317; further: nearly all actives have a fitted effect of over 70% in size
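HP1-beta protein (50 nM final) preincubated 30 min at room temperature with biotinylated H3(1-18)K9me3 peptide (50 nM) in PBS pH 7.4, 0.01% Tween-20, then compound added for 30 min. AlphaScreen streptavidin donor/nickel chelate acceptor beads (10 ug/mL final), 30 min dark, luminescence read.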
JMJD2A Tudor: inhibitors of human JMJD2A Tudor domain. O75164. AlphaScreen JMJD2A-Tudor / H3K4me3 peptide binding. Potency, µM (series often up to 114 µM), most hits filed as inhibitors. 390,000 compounds, 4.4% hits. AID 504339; further: nearly all actives have a fitted effect of over 50% in size
Numbers stand for hits; 0 = inactive; ? = inconclusive; - = not tested or not shown. Unless noted, the call rests on the fitted dose curve; in most records, active means well fitted inhibition curve with a large enough effect; inconclusive means small, poorly fitted or top-dose-only effect; inactive means no such curve, though single readings can be large or run the other way.

SMILES | KDM4E inh | BAZ2B block | L3MBTL1 block | PI5P4K alpha inh | HP1b chromo inh | JMJD2A Tudor
Cc1ccc(CNC(=O)c2ccc(CS(=O)(=O)Cc3ccc(F)cc3)o2)cc1 | - | 0 | - | - | 0 | 0
Cc1cccc(OCC(=O)NCC(=O)N/N=C/c2ccc(O)cc2O)c1 | 3.16µM | 0 | - | 0 | 0 | 0
COc1ccc([C@H]2CC(=O)C=C(c3ccccc3OC)C2)cc1OC | - | 0 | 0 | 0 | 0 | ?
O=C1N=C(N2CCN(c3ccccc3)CC2)S/C1=C\c1ccco1 | 0 | 50µM | ? | ? | 0 | ?
CC(C)c1ccc(NC(=O)CSC2=Nc3ccccc3C3=NC(CC(=O)NCc4cccs4)C(=O)N23)cc1 (stereo unspecified) | - | 0 | - | - | 0 | 0
COc1ccc(N2CCN(c3oc(COc4ccccc4)nc3C#N)CC2)cc1 | 0 | 10µM | ? | 0 | ? | ?
C/C(CC(=O)N1CCN(C=O)CC1)=N\NC(=O)c1cc2ccccc2cc1O | 28.2µM | 0 | 0 | ? | 0 | 0
O=S(=O)(NCc1cccc(Br)c1)c1ccc(-c2cc(C(F)(F)F)on2)s1 | - | 0 | - | - | 0 | 0
O=C(CNCc1ccc(Cl)cc1)Nc1ccc(C(=O)N2CCCCCC2)cc1 | - | 50µM | - | 0 | ? | 3.5µM
CCOC(=O)c1ccc(NC(=O)c2c(NC(=O)CCC(=O)O)sc3c2CCCCC3)cc1 | 0 | 0 | 0 | 0 | ? | 0
O=C(Nc1nnc(SCc2ccc(F)cc2)s1)c1ccccn1 | ? | 25µM | - | 0 | 0 | 28µM
CCOC(=O)C1=C(C)N(c2ccc(OCC)cc2)C(=O)/C1=C\c1ccco1 | 0 | 8.9µM | - | 0 | 45µM | 22µM
COCCNC(=O)CSc1nc(-c2ccccc2C)nc2c1c(=O)n(C)c(=O)n2C | - | 0 | - | - | 0 | 0
C=CCN(CC=C)C(=S)NC(=O)c1ccc(OC)cc1 | 0 | ? | 0 | 0 | 0 | 0
Cc1ccc(/C=C2\CCC3=C2OC(N)=C(C#N)C3c2ccc(C)cc2)cc1 (stereo unspecified) | ? | 0 | 0 | 0 | 0 | 0
Nc1ccccc1Nc1cccc(C(F)(F)F)c1 | 0 | 50µM | 0 | 0 | ? | ?
O=C(CSc1ccc(F)cc1)Nc1nnc(-c2ccco2)o1 | - | 35.5µM | 0 | 0 | 0 | ?
COc1ccc(C(NC(=O)c2cccnc2)c2cc(Cl)c3cccnc3c2O)cc1OC (stereo unspecified) | 0 | ? | ? | 0 | 0 | 0
Cc1ccc(N2C(=O)[C@@H]3[C@H](C2=O)[C@H]2C=CC=NN2[C@@H]3C(=O)Nc2ccc(Cl)cc2)cc1 | 0 | 50µM | 0 | 0 | 0 | 0
COc1ccc(C2CC(c3ccccc3)Oc3cc(OC)ccc32)cc1 (stereo unspecified) | - | - | - | - | ? | 40µM
COc1cc(N/N=C(\C)c2ccc(N)cc2)nc(-c2ccccc2)n1 | ? | 31.6µM | ? | 0 | 0 | 0
Cc1cc(C)n2c(SCC(=O)Nc3ccc(F)cc3F)nnc2n1 | ? | 0 | 0 | 0 | 0 | 89µM
O=C(C=P(c1ccccc1)(c1ccccc1)c1ccccc1)c1ccccc1-c1ccccc1C(=O)C=P(c1ccccc1)(c1ccccc1)c1ccccc1 | - | - | - | -65 | ? | 45µM
Cc1cccc2c(N=Nc3ccc(S(=O)(=O)Nc4cccc(Cl)c4)cc3[N+](=O)[O-])c(O)[nH]c12 | 0 | 0 | 0 | -71 | 0 | 0
Cc1ccn2c(=O)nc(SCC(=O)Nc3cccc4ccccc34)nc2c1 | - | 0 | ? | 0 | 0 | 0
SMILES | KDM4E inh | BAZ2B block | L3MBTL1 block | PI5P4K alpha inh | HP1b chromo inh | JMJD2A Tudor
COC(=O)CCC(=O)OC1(C)C(=O)C=C2C=C(C3CC3)N(C(CO)CO)C=C2C1=O (stereo unspecified) | ? | 0 | - | 0 | 0 | 0
COc1ccc(C2=Nc3ccc(C)cc3NC(c3ccc(Cl)cc3)=N2)cc1 | - | 0 | - | - | 0 | 0
CCCCCN1C=CC=C/C1=C\C=C(C#N)C#N | 0 | ? | 0 | 0 | 0 | 0
CCCCCC(=O)Nc1cccc(C2=NOC3(C2)C[C@H](C(N)=O)N(C(=O)c2ccccc2)C3)c1 (stereo partly specified) | 0 | 0 | - | 0 | 0 | 0
O=C(CCN1CCCCC1)Nn1c(=S)[nH]c2ccccc2c1=O | 0 | ? | 0 | 0 | 0 | 0.71µM
Cc1ccccc1-n1c(SC/C(O)=C(\C#N)c2nc3ccccc3[nH]2)nnc1-c1ccncc1 | ? | 0 | 0 | ? | ? | 79µM
O=C(c1cc2ccccc2cc1O)N1CCCC(C(F)(F)F)C1 (stereo unspecified) | - | 79µM | - | 0 | 0 | 0
O=C(CCN1C(=O)/C(=C\c2cccs2)SC1=S)Nc1ccc(C(=O)O)cc1 | - | 0 | - | 0 | 0 | ?
Cc1ccc(NC2=C(C(=O)c3ccccc3)N(C)S(=O)(=O)c3ccccc32)cc1 | 0 | 25µM | 0 | 0 | ? | ?
COC/C=C/C1=CC2=CC(=O)C(C)(OC(=O)c3cccs3)C(=O)C2=CO1 (stereo unspecified) | 0 | - | - | - | - | -
O=C(c1ccco1)N1N=C(c2cccs2)CC1c1ccc(F)cc1 (stereo unspecified) | ? | 0 | - | 0 | 0 | 0
CCOc1cc(C(=O)OCC(=O)NCc2ccco2)cc(OCC)c1OCC | 0 | 28µM | ? | ? | ? | 56µM
Brc1cc(Br)cc(CN2CCSCC2)c1 | 0 | 0 | 0 | 0 | 0 | 0
O=C([C@@H]1Cc2ccccc2CN1)N1CCN(Cc2ccccc2)CC1 | - | 79µM | - | 0 | 0 | 0
CCOC(=O)N1CCC(N(CCN(C)C)C(=S)Nc2cccc(Cl)c2)CC1 | 0 | 0 | - | 0 | 0 | 0
Nc1nc(NC(=O)c2ccc(Cl)cc2)nn1-c1ccccc1 | 0 | ? | 0 | 0 | 0 | 0
O=C(/C=C/NNC(=O)c1ccc(Cl)cc1)c1ccccc1 | 0 | ? | 0 | 0 | 0 | ?
S=c1[nH]nc(Cc2cccs2)n1-c1cccc2ccccc12 | ? | 0 | 0 | 0 | 0 | 39.8µM
Cc1cccc[n+]1C1C(c2ccc([N+](=O)[O-])cc2)C(C#N)=C(C(=C=[N-])C#N)NC1(O)C1CC1 (stereo unspecified) | 13µM | 0 | 0 | 0 | 0 | 0
O=C(COC(=O)c1cncc(Br)c1)NCc1ccco1 | 0 | 32µM | 0 | 0 | 0 | 0
O=C(COc1ccc([N+](=O)[O-])cc1)Nc1nnc(-c2cccnc2)s1 | 0 | ? | ? | -66 | 0 | ?
CC(=O)C1=C(c2ccccc2)OC(N)=C(C#N)C1c1ccccc1C (stereo unspecified) | 0 | 0 | 0 | 0 | 0 | 0
Cc1ccc(Cl)cc1NC(=O)c1sc(-n2nc(C)c(Cc3ccc4c(c3)OCO4)c2C)nc1C | - | 0 | - | - | 0 | 0
CCc1ccc(C2C(C#N)=C(N)N(N(C)C)C3=C2C(=O)CCC3)cc1 (stereo unspecified) | - | 0 | - | 0 | 0 | 0
O=C(COc1ccc(Cl)cc1Cl)Nc1ccc(C(=O)Nc2ccccc2C(=O)O)cc1 | - | 50µM | - | -57 | ? | 50µM
CCN1C(=O)/C(=C2/C=Cc3cc(C)ccc3N2CC)N(C)C1=S | ? | 39.8µM | 0 | 0 | ? | 15.8µM
CCCOc1ccc(C2Nc3cccc4cccc(c34)N2)cc1 | - | ? | 0 | 0 | ? | 40µM
Cc1ccc(-c2csc(=Nc3ccc(F)cc3)n2Cc2ccc3c(c2)OCO3)cc1C | - | 4.5µM | - | - | ? | 50µM
